Compound activity from PubChem.
LmPK inhibitor: inhibitors of Leishmania mexicana pyruvate kinase; purified LmPK, Kinase-Glo ATP luminescence, 1 h; Potency, µM (highest dose often 57.5 µM), actives largely listed as inhibitors; actives 0.37% (n = 290,000); AID 1721
Target sequence (Q27686 whole entry, looked up): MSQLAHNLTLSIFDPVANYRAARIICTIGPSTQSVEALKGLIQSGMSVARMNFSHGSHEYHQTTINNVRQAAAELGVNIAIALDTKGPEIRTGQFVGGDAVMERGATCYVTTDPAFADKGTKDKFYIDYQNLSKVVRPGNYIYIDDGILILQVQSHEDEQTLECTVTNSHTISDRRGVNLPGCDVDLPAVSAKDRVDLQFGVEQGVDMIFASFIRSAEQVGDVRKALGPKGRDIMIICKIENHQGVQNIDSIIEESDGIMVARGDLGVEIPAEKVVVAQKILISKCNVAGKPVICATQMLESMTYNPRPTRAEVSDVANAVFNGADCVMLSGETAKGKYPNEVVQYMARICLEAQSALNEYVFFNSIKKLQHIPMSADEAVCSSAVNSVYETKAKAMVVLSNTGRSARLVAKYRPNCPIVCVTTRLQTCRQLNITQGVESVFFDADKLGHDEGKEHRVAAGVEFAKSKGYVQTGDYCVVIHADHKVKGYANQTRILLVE
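Pyruvate kinase activity monitored as ATP production (luciferase luminescence). Conditions: 0.1 nM enzyme, 0.5 mM PEP, 0.1 mM ADP, 1 h, RT; normalized against uninhibited and no-enzyme wells.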
CHX counter: counter-screen for Shiga toxin inhibitors: cycloheximide protein synthesis inhibition; cell reporter, cycloheximide protein synthesis inhibition counterscreen; max response, %; actives 12% (n = 300,000); in the data active = max response mostly above about 13%, no sharp cut-off; inactive = mostly below about 14%; note: read at 38.3 µM for the half of the compounds with a filed dose
FBPA Giardia inh: inhibitors of Giardia lamblia fructose-1,6-bisphosphate aldolase. A8B2U2. actives 0.71% (n = 290,000). AID 2451. purified Giardia FBPA. Potency, µM (doses to about 59.6 µM), most hits filed as inhibitors; note: nearly all actives have a fitted effect of over 55% in size
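40 nM FBPA preincubated 10 min at RT with compound (up to 57.5 uM final), then substrate plus GAPDH/TPI/NAD/arsenate coupling and diaphorase/resazurin added. Fluorescence read after 20 min at RT, 525/598 nm.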
TbPYK inhibitor: inhibitors of Trypanosoma brucei pyruvate kinase; Q57TT1; TbPYK enzyme, Kinase-Glo Plus ATP luminescence, 45 min; Potency, µM (top dose mostly 76.8 µM), usual class: inhibitors; actives 0.12% (n = 410,000); AID 624173; note: nearly all actives have a fitted effect of over 50% in size
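Assay buffer: 50 mM TEA pH 7.2, 100 mM KCl, 10 mM MgCl2, 0.05% BSA, 0.01% Tween-20. Pyruvate kinase from T. brucei plus substrate met compound, then ADP (130 uM final). Luminescence was read post 45 min RT.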
Shiga inhibitor: Shiga toxin inhibition. Vero cells, Shiga toxin protein synthesis inhibition reporter. inhibition, % at 38.7 µM. actives 9.2% (n = 290,000). AID 2315; in the data active = inhibition mostly above about 28%, no sharp cut-off; inactive = mostly below about 43%
RE007 growth inh: less growth of the S. pombe RE007 Vpr strain; S. pombe RE007 Vpr strain, BacTiter-Glo ATP luminescence, 24 h; Potency, µM (doses to about 92.2 µM), actives largely listed as inhibitors; actives 0.21% (n = 360,000); active = well fitted falling curve with a large enough effect; inconclusive = small, poorly fitted or top-dose-only effect; inactive = no such curve, though single readings can be large or run the other way; note: nearly all actives have a fitted effect of over 50% in size
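Fission yeast strain RE007, carrying one chromosomally integrated HIV-1 vpr copy, was seeded at OD 0.01 in PMG+AL medium with 23 nL pinned compound. After 24 h at 30 °C and 99% humidity, viability was read by BacTiter-Glo luminescence.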
Each line names hits and unclear results; the compound was inactive in the other large screens. The entries come from a sample that favours hits as a whole. Unless noted, calls come from the whole dose curve; as a rule, active = well fitted curve in the direction sought with a large enough effect; inconclusive = small, poorly fitted or top-dose-only effect, or another doubt; inactive = no such curve, though single readings can be large; an effect the other way counts as inactive or inconclusive.

Cc1ccc(C(=O)N/N=C\c2ccc(OC(=O)c3cccc(F)c3)cc2)cn1	none
Nc1cccc(-c2ccc(CO)o2)c1	CHX counter 30.7, Shiga inhibitor 67.8
CCCCC[C@H](O)/C=C/C=C/C/C=C\CCCC(=O)O	none (no result: LmPK inhibitor, CHX counter, TbPYK inhibitor, Shiga inhibitor, RE007 growth inh)
NCCCCCCCCCCNCCCN	none (no result: LmPK inhibitor, TbPYK inhibitor, RE007 growth inh)
Cc1cccc(Nc2nc(N)nc(CCl)n2)c1	CHX counter 61, Shiga inhibitor 77
CCOc1ccc(/C=N/Nc2nc(C)cs2)c(O)c1	CHX counter 49, Shiga inhibitor 58
COc1ccc(NC(=O)N2CCN(C(=O)C(Cc3ccc(F)cc3)NC(C)=O)CC2)cc1 (stereo not given)	CHX counter 9.7
Cc1cc(C(=O)N/N=C/c2cccn2C)n[nH]1	CHX counter 33, Shiga inhibitor active
Cc1cc(C)c2c(CC(=O)N3CCN(c4cccc(Cl)c4)CC3)coc2c1	none (no result: LmPK inhibitor, CHX counter, FBPA Giardia inh, Shiga inhibitor, RE007 growth inh)
CCC(=O)OCc1cc(=O)n2nc(C3CC3)sc2n1	none (no result: LmPK inhibitor, CHX counter, FBPA Giardia inh, Shiga inhibitor, RE007 growth inh)
CCc1ccc(NC(=O)NCCCN2CCCC2=O)cc1	CHX counter 28, Shiga inhibitor 31
COc1ccccc1NC(=O)c1ccc(-c2ccccc2[N+](=O)[O-])o1	CHX counter 60, Shiga inhibitor 115
Cc1c(Cl)cccc1NC(=O)CSc1nc(=O)n(CCN2CCOCC2)c2c1CCC2	none (no result: LmPK inhibitor, CHX counter, FBPA Giardia inh, Shiga inhibitor, RE007 growth inh)
CCCCCOC(=O)CSc1nc2sc3c(c2c(=O)n1-c1ccccc1)CC(C)(CC)OC3 (stereo not given)	none (no result: LmPK inhibitor, CHX counter, FBPA Giardia inh, Shiga inhibitor, RE007 growth inh)
CCOc1ccc(/C=C/C(=O)NC2CCCCC2)cc1	CHX counter 18 (no result: Shiga inhibitor)
COc1ccc2nc(NC(=O)c3cccc(OCc4c(C)noc4C)c3)sc2c1	CHX counter 44, Shiga inhibitor 118
O=[N+]([O-])c1ccc(C=Nc2ccc(Cl)c([N+](=O)[O-])c2)s1	FBPA Giardia inh inconclusive (no result: TbPYK inhibitor, RE007 growth inh)
COCC(=O)N1CCC2(CC1)CN(c1cccc(-c3ccccc3)c1)C2	none (no result: LmPK inhibitor, CHX counter, Shiga inhibitor, RE007 growth inh)
COc1ccccc1N1CCN(CCC(=O)Nc2ccc3c(c2)OCO3)CC1	RE007 growth inh inconclusive
COC(=O)C1=C(CN2CCCc3ccccc32)NC(=O)NC1c1ccc(F)cc1 (stereo not given)	Shiga inhibitor 101.4
O=C(NCc1csc(-c2ccccc2)n1)c1ccco1	CHX counter 26.9, Shiga inhibitor 60.1
CN1C/C(=C/c2ccsc2)C(=O)/C(=C/c2ccsc2)C1	CHX counter 63
COc1cccc(C2Nc3ccccc3C(=O)N2c2ccc(F)cc2)c1O (stereo not given)	CHX counter 59.4, Shiga inhibitor 79.2
CC1CCCN(c2ccc(C(=O)NCC3CCCO3)cn2)C1 (stereo not given)	CHX counter 25
Cc1nnc(SCc2cccc(CSc3nnc(C)s3)c2)s1	none
O=C1C(Cl)=C(NCCN2CCOCC2)C(=O)c2ccccc21	CHX counter 32, FBPA Giardia inh inconclusive, Shiga inhibitor 63
Cc1ccc(-n2c(SCc3ccccc3F)nc3[nH]ncc3c2=O)cc1Cl	none (no result: LmPK inhibitor, CHX counter, FBPA Giardia inh, Shiga inhibitor, RE007 growth inh)
CCc1cc(C(=O)NNC(=S)NC2CCCCC2)cs1	CHX counter 46.3, Shiga inhibitor 54.3 (no result: FBPA Giardia inh)
COc1ccc2c(c1OC)C(=O)OC2Nc1nc(-c2cc3cc([N+](=O)[O-])ccc3oc2=O)cs1 (stereo not given)	RE007 growth inh inconclusive
O=C(Nc1nc2ccccc2s1)C1CCN(C(=O)c2ccco2)CC1	none
Cc1cc(C)cc(NC(=O)C(=O)NCC(c2cccnc2)N2CCOCC2)c1 (stereo not given)	none (no result: LmPK inhibitor, CHX counter, FBPA Giardia inh, Shiga inhibitor, RE007 growth inh)
CCN1CCN(c2ncnc3c2cnn3-c2ccccc2)CC1	none
COc1ccc(/C=C2\CCC/C(=C\C=N\N(C)C)C2=O)cc1	CHX counter 28
Cc1cccc(C(=O)Nc2nc(C)c(C(=O)Nc3ccc4c(c3)CCC4)s2)c1	CHX counter 17
NNC(=O)COc1ccccc1[N+](=O)[O-]	CHX counter 25
COc1ccc(C)cc1-n1nc2ccccc2n1	CHX counter 26
COc1cc(OC)c(NC(=O)Cn2c(SCc3ccccc3F)nc3cccnc32)cc1Cl	none (no result: LmPK inhibitor, CHX counter, FBPA Giardia inh, Shiga inhibitor, RE007 growth inh)
O=C(Nc1cccnc1Cl)c1cc(-c2ccc(Br)cc2)on1	none
C/C(=C\c1ccccc1)C(=O)Nc1nccs1	CHX counter 48.9, Shiga inhibitor 152.0
O=C(OCc1cc(=O)n2nc(C3CCCCC3)sc2n1)c1ccccc1Cl	none (no result: LmPK inhibitor, CHX counter, FBPA Giardia inh, Shiga inhibitor, RE007 growth inh)
